Most compounds without a hit are left out; they make up all but 3.4% or so of the library.
TRPM1 prom inh: inhibitors of MITF-dependent TRPM1 promoter reporter, primary screen, cell-based, SK-MEL-5, single point, luciferase; actives 0.83% (n = 330,000); SK-MEL-5 TRPM1 promoter luciferase, 24 h; inhibition, % at 12.5 µM;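 active means mean inhibition across replicates of 60% or more, whatever share of single replicates reaches that level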
HIF-2a inh: HIF-2a reporter inhibitors, primary screen, luminescence, 786-0 RCC cells; actives 0.72% (n = 360,000); 786-0 RCC cells HIF-2a reporter, luciferase luminescence, overnight; inhibition, % at 18.8 µM;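 active means inhibition of the luminescence signal of 40% or more relative to plate controls, in a single-dose primary screen at 18.75 µM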
TROY signal inh: inhibitors of TROY-driven NF-kB signaling, primary screen, Q293 LMP1-TROYcd cells, NF-kB luciferase, uHTS. Q293 LMP1-TROYcd NF-kB luciferase reporter, 4 h. actives 0.98% (n = 360,000). inhibition, % at 10 µM;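 active means compounds whose plate-normalised and pattern-corrected inhibition of the luciferase reporter signal at the single screening dose is 50% or more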
Shn3 inh set2: reduction of Shn3 3'UTR firefly luciferase signal, primary screen, Schnurri-3 inhibitor project, cell-based, Clone20 osteoblasts, set 2; actives 0.52% (n = 360,000); AID 588674, 2011; inhibition, % at 12.5 µM; Clone20 osteoblast Shn3 3'UTR firefly luciferase, 24 h;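 active means mean inhibition of at least 75% with every replicate also reaching 75%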
TWEAK Fn14 block: inhibitors of TWEAK-Fn14 signaling, primary screen, luciferase reporter cells, uHTS. TWEAK-stimulated Fn14 reporter cells, luciferase luminescence, 8 h. inhibition, % at 10 µM. actives 2% (n = 360,000). AID 1159606, 2016; in the data active means inhibition above about 50%
EBV LMP1 NFkB: EBV LMP1-driven NF-kappaB luciferase reporter inhibitors, primary screen, cell-based, luminescence, single point | LMP1-induced NF-kappaB luciferase reporter cells | inhibition, % at 12.5 µM | actives 0.69% (n = 350,000) | AID 504558, 2011; in the data active means inhibition above about 41%
Mdm2 MdmX conf: retested Mdm2-MdmX interaction blockers, confirmation, cell-based, luminescence, single concentration, set 2; actives 99% (n = 740); AID 504601, 2011; inhibition, % at 8 µM; SaOS-2 split-luciferase Mdm2/MdmX complementation; shares compounds with HIF-2a inh;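 active means mean inhibition of the luminescence signal across two replicates at or above 26 percent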
Target sequence (O15151 whole entry, looked up): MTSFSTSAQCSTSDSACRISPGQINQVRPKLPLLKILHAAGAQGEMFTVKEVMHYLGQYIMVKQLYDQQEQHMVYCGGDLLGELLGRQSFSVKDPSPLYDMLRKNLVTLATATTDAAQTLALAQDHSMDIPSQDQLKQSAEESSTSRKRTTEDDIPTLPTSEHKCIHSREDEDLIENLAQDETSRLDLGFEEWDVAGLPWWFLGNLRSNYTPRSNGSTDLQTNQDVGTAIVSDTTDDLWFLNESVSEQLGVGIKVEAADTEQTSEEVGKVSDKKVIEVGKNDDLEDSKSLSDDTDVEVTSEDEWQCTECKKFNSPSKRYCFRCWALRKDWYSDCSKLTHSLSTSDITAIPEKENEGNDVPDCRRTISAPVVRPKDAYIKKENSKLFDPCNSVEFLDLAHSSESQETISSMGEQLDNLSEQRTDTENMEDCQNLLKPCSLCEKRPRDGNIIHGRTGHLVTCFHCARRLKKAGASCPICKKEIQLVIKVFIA
Target sequence (Q00987 whole entry, looked up): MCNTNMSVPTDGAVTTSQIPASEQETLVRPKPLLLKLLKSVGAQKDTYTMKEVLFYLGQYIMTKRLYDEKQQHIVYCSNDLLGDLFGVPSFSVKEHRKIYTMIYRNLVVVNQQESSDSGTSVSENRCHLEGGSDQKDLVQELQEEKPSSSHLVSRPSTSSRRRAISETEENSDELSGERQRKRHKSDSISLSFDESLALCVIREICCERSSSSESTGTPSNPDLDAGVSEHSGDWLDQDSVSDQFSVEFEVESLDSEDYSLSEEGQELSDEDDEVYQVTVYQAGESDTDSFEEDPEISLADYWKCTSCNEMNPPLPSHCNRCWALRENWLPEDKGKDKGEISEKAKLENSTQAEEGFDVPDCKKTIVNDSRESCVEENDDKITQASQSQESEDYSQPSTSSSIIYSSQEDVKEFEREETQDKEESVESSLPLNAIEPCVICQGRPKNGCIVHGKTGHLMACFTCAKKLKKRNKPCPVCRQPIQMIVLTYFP
HIF-2a conf: HIF-2a reporter inhibitor retest, confirmation, luminescence, 786-0 RCC cells | shares compounds with HIF-2a inh | HIF-2a luciferase reporter luminescence, overnight | inhibition, % at 18.8 µM | actives 56% (n = 1,800);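 active means mean inhibition across four replicates of at least 40 percent at the single tested concentration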
HIF-1a counter: HIF-1a luciferase reporter signal reduction – MiaPaCa-2 cells, single concentration, counter-screen for HIF-2a inhibitor project, confirmation; shares compounds with HIF-2a inh; MiaPaCa-2 HIF-1a luciferase reporter, desferoxamine, overnight; inhibition, % at 18.8 µM; actives 72% (n = 1,800);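 active means mean inhibition of the reporter signal across four replicates at the single tested dose of 50% or more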
Numbers stand for hits; . = inactive; ? = inconclusive; / = no result given.

SMILES	TRPM1 prom inh	HIF-2a inh	TROY signal inh	Shn3 inh set2	TWEAK Fn14 block	EBV LMP1 NFkB	HIF-2a conf	HIF-1a counter	others
O=C(NC1CCOCC1)C1CCC(=O)N(CCc2ccc(Cl)cc2)C1 (stereo not drawn)	.	.	.	.	.	.	/	/
Cc1cccc(NC(=O)CNC(=O)Cn2ncc(Cl)c(Cl)c2=O)c1C	85	84	.	.	100	.	/	/	Mdm2 MdmX conf=103
NC(=O)c1sc2nc3c(c(-c4cccs4)c2c1N)CCCCC3	.	.	.	.	76	72	/	/	Mdm2 MdmX conf=95
COc1ccc(Cl)cc1NC(=O)CN1C(=O)C(=O)N(C2CCCC2)C1=O	/	.	.	.	.	.	/	/
CN(C(=O)c1cc(COc2ccc(F)cc2Cl)on1)C1CCOC1 (stereo not drawn)	/	.	.	.	.	.	/	/
Cc1nnc(SCC(=O)NC23CC4CC(CC(C4)C2)C3)n(N)c1=O	.	68.1	84.6	.	97.3	.	.	.
CCNc1nc(C)c2cc(Br)c(=O)n(CC)c2n1	.	55	.	.	.	.	.	.
CCC(C(=O)Oc1c(C(C)C)cccc1C(C)C)c1ccccc1 (stereo not drawn)	.	.	.	.	.	.	/	/
Cc1cccc(S(=O)(=O)NC(=O)C2(C)CCN2C(=O)c2ccccc2CCc2ccccc2)c1 (stereo not drawn)	/	.	.	.	.	/	/	/
O=C(C[C@H]1C/C=C\C[C@@H](Cc2ccc(F)cc2)C(=O)OC[C@@H]2CCCN2C1=O)NCCO	.	.	.	.	.	.	/	/
CCOC(=O)CS(=O)(=O)c1nc(-c2ccc(F)cc2)cc(C(F)(F)F)n1	99.4	93.4	51.3	96.7	57.5	69.0	/	/	Mdm2 MdmX conf=99.5
CO[C@H]1CN(C)C(=O)c2ccc(NC(=O)C3CCC3)cc2OC[C@H](C)N(CC2CCCCC2)C[C@@H]1C	/	.	/	/	/	/	/	/
CNc1ccc(-c2ccccc2CO)cn1	/	.	.	.	.	/	/	/
CN(C)CCCNC(=O)c1ccc(-c2nc(-c3ccc(Cl)cc3)cs2)cc1	82.7	88.5	.	.	.	.	.	106.2
Nc1ccc(-c2ncc(-c3ccccc3)o2)cc1	.	78	.	.	68	.	92	62
C=C1[C@@H](O)[C@H](CC(C)C)N(Cc2ccccc2Br)S1(=O)=O	.	72	.	.	79	.	42	101
CCOC(=O)C1CCCN(C(=O)Cn2nc(C)c3c(C)n(-c4ccccc4)nc3c2=O)C1 (stereo not drawn)	.	.	.	.	.	.	/	/
CCc1nc2ccc(C(=O)NCc3ccccc3OC)cn2c1N(C)Cc1ccc(OC)cc1	/	.	.	.	.	/	/	/
CSC(=Nc1ccccc1)N=C(SCc1ccccc1)N(C)C	116	83	.	93	80	.	74	107
O=C(CN(c1cccc(C(F)(F)F)c1)S(=O)(=O)c1ccc(Cl)c([N+](=O)[O-])c1)NCc1ccccc1Cl	.	70.1	.	.	.	.	.	104.3
CC1NC(=O)c2cccnc2-n2c1nc1cc(F)c(F)cc1c2=O (stereo not drawn)	/	.	.	.	.	.	/	/
COc1cc(OC)nc(Nc2nc(C(N)Cc3ccc(C(F)(F)F)cc3)cs2)n1 (stereo not drawn)	/	70	.	.	.	/	.	105
CC(C)Cn1cnc2c(c(-c3ccccc3)c(-c3ccccc3)n2Cc2ccco2)c1=N	.	58.1	.	.	.	.	.	102.2
Cc1ccc(C(=O)Nn2c(N)c(S(=O)(=O)c3ccc(C)cc3)c3nc4ccccc4nc32)cc1	.	.	.	.	.	.	/	/
O=C(CSc1nnc(-c2ccccc2)o1)Nc1ccccc1F	/	49	.	.	57	53	66	61
SMILES	TRPM1 prom inh	HIF-2a inh	TROY signal inh	Shn3 inh set2	TWEAK Fn14 block	EBV LMP1 NFkB	HIF-2a conf	HIF-1a counter	others
O=C(OCC(=O)c1c[nH]c2ccccc12)c1cc(S(=O)(=O)N2CCOCC2)ccc1F	.	42.0	.	.	.	.	.	72.3
Cn1c(/C=C/c2ccc(Cl)cc2Cl)c([N+](=O)[O-])c(=O)n(C)c1=O	/	69	.	?	73	.	41	106
COc1ccc(-c2ccc(-c3cc(=O)oc4cc(OC)c(OC)c(OC)c34)cc2)cc1F	.	.	.	.	.	.	/	/
O=C(CNC(=O)c1ccc(F)cc1)N/N=C/c1cc(Br)ccc1OCc1ccccc1	.	.	.	.	.	.	/	/
COc1ccc(CNC(=O)Nc2nnc([C@H]3C[C@H](O)[C@@H](CO)O3)s2)cc1	/	.	.	.	.	/	/	/
CC(C)(C)c1ccc(C(O)c2ncc(-c3ccccc3F)[nH]2)cc1 (stereo not drawn)	/	.	.	.	.	/	/	/
COc1ccc(C2CC(c3cccs3)=NN2C(=O)CCl)cc1OC (stereo not drawn)	83.2	.	.	.	.	.	/	/	Mdm2 MdmX conf=95.8
O=C1C(=O)c2ccc(-c3ccccc3)cc2-c2ccccc21	104	93	83	96	107	91	/	/	Mdm2 MdmX conf=103
CCCn1c2ccccc2c2cnn(CC(=O)O)c(=O)c21	.	.	.	.	.	.	/	/
O=C(Cn1ncc(Cl)c(Cl)c1=O)NC1CCCCC1	96	86	.	.	84	.	.	102	Mdm2 MdmX conf=103
CCOC(=O)CCS(=O)(=O)c1nc(-c2ccccc2)cc(C(F)(F)F)n1	85.1	94.5	.	97.6	83.5	.	/	/	Mdm2 MdmX conf=103.0
O=C1CCCc2cc3c(cc21)CCCC3	.	.	.	.	.	.	/	/
CCOc1ccccc1C(=O)Nc1ccc2nc(N3CCN(c4ncccn4)CC3)cc(C)c2c1	/	/	/	/	/	/	/	/	Mdm2 MdmX conf=98
O=C(NC1CCCCC1)c1ccc([N+](=O)[O-])o1	.	.	.	.	.	.	/	/
O=C(Cn1ncc(Cl)c(Cl)c1=O)NCC1CCCCC1	92	97	.	.	97	86	91	105
O=C(CNc1ccc(Br)cc1)Nc1ccc(S(=O)(=O)N2CCCCC2)cc1	/	.	.	.	.	.	/	/

Screening data from PubChem.
